Laboratory results reported in PubChem BioAssay AID1347413 (National Center for Advancing Translational Sciences (NCATS), 2020).
Values without a mark were called inactive. The source made the active and inactive calls. Calls come from the whole dose curve; as a rule, active = well fitted curve in the direction sought with a large enough effect; inactive = no such curve, though single readings can be large or run the other way.

Test: qHTS to identify inhibitors of the type 1 interferon - major histocompatibility complex class I in skeletal muscle: tertiary screen by RT-qPCR, retest select compounds
Conditions: C25cl48 myoblasts, IFN-beta, HLA-B RT-qPCR, 24 h; series mostly up to 49.8 µM; activity change, negative = inhibition: at the top concentration
From the text: Assay Submitter (PI): Travis B. Kinder Ph.D. & James Inglese Ph.D. Assay Development and Screening Technology Laboratory (ADST) National Center for Advancing Translational Sciences (NCATS), Rockville, MD National Institute of Health (NIH), Bethesda, Maryland Idiopathic inflammatory myopathies, collectively referred to as myositis, are a group of rare autoimmune diseases characterized by skeletal muscle inflammation, weakness, and usually accompanied by systemic pathologies of the skin, lungs, or vasculature. Current immunosuppressive therapies and glucocorticoids are often not curative and are accompanied by harsh side effects, especially in children with juvenile myositis. We initiated a drug repurposing and development program to identify more targeted, less toxic therapeutics to treat myositis. Although its cause is not known, muscle from a subset of patients have an abundance of the inflammatory type 1 interferon (IFN) and a down-stream product major histocompatibility complex class I (MHC class I), which are both thought to contribute to damage and weakness. We conducted quantitative high throughput screening (qHTS) on 6,576 compounds (4,679 unique) through a series of cell-based assays to identify those that inhibit the IFN-stimulated expression of MHC class I in muscle precursor cells (myoblasts). The compound identification and evaluation strategy utilized a primary screen with reporter-tagged MHC class I in genome-engineered myoblasts, ATP content counter screen for viability, HLA-ABC immunofluorescence secondary screen, and HLA-B RT-qPCR tertiary screen. To determine if active compounds identified by qHTS in HLA-B HiBit reporter cells, and confirmed by HLA-ABC immunofluorescence, can inhibit the transcription of HLA-B mRNA, compounds were assayed by RT-qPCR. […] Briefly, five compounds identified from primary, counter, and secondary screening as inhibitory with minimal cytotoxicity were dispensed into 384-well plates using acoustic dispensing in a 6-point, 1:7 titration with a high final concentration of 10 uM. Normal immortalized human myoblasts C25cl48 were added to the plate with 4.0 ng/ml human IFN-beta for 24 hours, and cells were harvested and assayed by the Cells-to-Ct kit with TaqMan assays (Thermo Fisher).
PROTOCOL TABLE (as described by Inglese et al., 2007) SEQUENCE No. (e.g., 1, 2, 3, etc.); PARAMETER (e.g., Cells, Incubation, Reagent, etc.); VALUE; DESCRIPTION 0; Compounds; 150 nl; Follow-up compounds dispensed at 150 nl/well with Labcyte Echo 655 acoustic dispenser into one Corning white/clear bottom, high base TC 384-well plates (3765) 1a; Cells; 30 uL; Using a p200 manual pipette, seed 780 cells/well into 1 plate in 30 ul/well of iHSKM growth medium without dexamethasone into columns wells A1-A6. […]

SMILES	Potency	activity change, negative = inhibition
CS[C@H]1SC[C@@H]2C(=O)N(C)[C@H](C(C)C)C(=O)OC[C@H](NC(=O)c3cnc4ccccc4n3)C(=O)N[C@H](C)C(=O)N(C)[C@H]1C(=O)N(C)[C@H](C(C)C)C(=O)OC[C@H](NC(=O)c1cnc3ccccc3n1)C(=O)N[C@H](C)C(=O)N2C	2.9 nM (active)	
CC(=O)OCC(=O)[C@@]12OC(C)(C)O[C@@H]1C[C@H]1[C@@H]3C[C@H](F)C4=CC(=O)C=C[C@]4(C)[C@@]3(F)[C@@H](O)C[C@@]12C		-17.2%
C[C@]12C=CC(=O)C=C1CC[C@@H]1[C@@H]2[C@@H](O)C[C@@]2(C)[C@H]1CC[C@]2(O)C(=O)CO		-12.4%
Cc1ncsc1-c1ccc([C@H](C)NC(=O)[C@@H]2C[C@@H](O)CN2C(=O)[C@@H](NC(=O)COCCCOCCNC(=O)C[C@@H]2N=C(c3ccc(Cl)cc3)c3c(sc(C)c3C)-n3c(C)nnc32)C(C)(C)C)cc1	164 nM (active)	
